Experimental data reported in PubChem BioAssay (EPA / NIEHS).
Results filed as inconclusive are left out. Activity calls are given as the source filed them. Rule for the calls: active = hit-call score of the fitted dose curve at least 0.9, where 1 is the maximum; inconclusive = response in the unintended direction; inactive = score below 0.9.

molecular target: Estrogen receptor (Homo sapiens) + Estrogen receptor beta (Homo sapiens) (UniProt P03372+Q92731); assay: OT_ER_ERaERb_0480: Odyssey Thera (OT) 8-hour HEK293T Protein-Complementation Assay for Estrogen Receptor-alpha/-beta Heterodimer (AID 2283352)
Sequence (P03372 whole entry, looked up, the tested form may be a part): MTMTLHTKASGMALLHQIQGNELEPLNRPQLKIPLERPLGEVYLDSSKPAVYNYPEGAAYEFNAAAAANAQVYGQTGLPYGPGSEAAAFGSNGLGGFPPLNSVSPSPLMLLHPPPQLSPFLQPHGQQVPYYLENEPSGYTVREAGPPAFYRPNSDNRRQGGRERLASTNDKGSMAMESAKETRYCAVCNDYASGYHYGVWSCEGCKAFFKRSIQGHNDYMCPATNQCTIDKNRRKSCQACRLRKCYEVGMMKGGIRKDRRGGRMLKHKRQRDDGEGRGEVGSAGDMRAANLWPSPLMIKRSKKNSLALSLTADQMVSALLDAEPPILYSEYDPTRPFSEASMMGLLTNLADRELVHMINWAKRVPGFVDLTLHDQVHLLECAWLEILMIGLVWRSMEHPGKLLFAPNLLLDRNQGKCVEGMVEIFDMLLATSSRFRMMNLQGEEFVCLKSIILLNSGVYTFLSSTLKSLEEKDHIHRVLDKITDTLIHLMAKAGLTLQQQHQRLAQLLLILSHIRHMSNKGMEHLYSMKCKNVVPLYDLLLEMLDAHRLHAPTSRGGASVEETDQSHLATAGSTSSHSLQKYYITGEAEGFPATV
Sequence (Q92731 whole entry, looked up, the tested form may be a part): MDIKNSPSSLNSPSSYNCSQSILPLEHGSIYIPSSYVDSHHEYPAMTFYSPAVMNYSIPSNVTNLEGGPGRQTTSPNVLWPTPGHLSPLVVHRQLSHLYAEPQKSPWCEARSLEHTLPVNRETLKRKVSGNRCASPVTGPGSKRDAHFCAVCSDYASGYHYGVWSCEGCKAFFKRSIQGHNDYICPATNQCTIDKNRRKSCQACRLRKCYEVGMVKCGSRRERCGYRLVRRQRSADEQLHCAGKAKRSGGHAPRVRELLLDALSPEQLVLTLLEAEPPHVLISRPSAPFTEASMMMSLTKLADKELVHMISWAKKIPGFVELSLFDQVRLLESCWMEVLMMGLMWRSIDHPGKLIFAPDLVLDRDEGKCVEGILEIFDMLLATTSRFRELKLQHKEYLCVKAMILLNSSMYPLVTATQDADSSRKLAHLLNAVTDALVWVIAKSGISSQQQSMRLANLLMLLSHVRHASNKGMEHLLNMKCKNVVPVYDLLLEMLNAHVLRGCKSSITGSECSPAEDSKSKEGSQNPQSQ
Summary of the method: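 HEK293T protein-fragment complementation assay of ER-alpha/ER-beta LBD heterodimerisation, read 8 h after dosing. Mean nuclear/cytoplasmic fluorescence intensity measured by laser scanning cytometry; gain of signal fitted relative to DMSO.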

For `O=C(Nc1ccc2c(O)c(N=Nc3ccc(N=Nc4ccc(S(=O)(=O)O)cc4)cc3)c(S(=O)(=O)O)cc2c1)c1ccccc1`, which outcome is on record?
The outcome was “inactive”.

Which AC50 does the source give for `CC(C)CCCCCCc1ccc(OCCOCCO)cc1` here?
Its AC50 is 33.8 µM (active).

For `CCCCCCCCCCCC(=O)OCC(O)CO` (stereo unspecified), which outcome is on record?
Its outcome is “inactive”.

molecular target: Androgen Receptor/SRC-1 Co-activator, AR (gene 367) (UniProt P10275); assay: OT_AR_ARSRC1_0960: Odyssey Thera (OT) 16-hour HEK293T Protein-Complementation Assay for Androgen Receptor/SRC-1 Co-activator (AID 2283353);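 note: actives raise the signal above DMSO so potency reflects increased AR and SRC-1 complex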
Sequence (P10275 whole entry, looked up, the tested form may be a part): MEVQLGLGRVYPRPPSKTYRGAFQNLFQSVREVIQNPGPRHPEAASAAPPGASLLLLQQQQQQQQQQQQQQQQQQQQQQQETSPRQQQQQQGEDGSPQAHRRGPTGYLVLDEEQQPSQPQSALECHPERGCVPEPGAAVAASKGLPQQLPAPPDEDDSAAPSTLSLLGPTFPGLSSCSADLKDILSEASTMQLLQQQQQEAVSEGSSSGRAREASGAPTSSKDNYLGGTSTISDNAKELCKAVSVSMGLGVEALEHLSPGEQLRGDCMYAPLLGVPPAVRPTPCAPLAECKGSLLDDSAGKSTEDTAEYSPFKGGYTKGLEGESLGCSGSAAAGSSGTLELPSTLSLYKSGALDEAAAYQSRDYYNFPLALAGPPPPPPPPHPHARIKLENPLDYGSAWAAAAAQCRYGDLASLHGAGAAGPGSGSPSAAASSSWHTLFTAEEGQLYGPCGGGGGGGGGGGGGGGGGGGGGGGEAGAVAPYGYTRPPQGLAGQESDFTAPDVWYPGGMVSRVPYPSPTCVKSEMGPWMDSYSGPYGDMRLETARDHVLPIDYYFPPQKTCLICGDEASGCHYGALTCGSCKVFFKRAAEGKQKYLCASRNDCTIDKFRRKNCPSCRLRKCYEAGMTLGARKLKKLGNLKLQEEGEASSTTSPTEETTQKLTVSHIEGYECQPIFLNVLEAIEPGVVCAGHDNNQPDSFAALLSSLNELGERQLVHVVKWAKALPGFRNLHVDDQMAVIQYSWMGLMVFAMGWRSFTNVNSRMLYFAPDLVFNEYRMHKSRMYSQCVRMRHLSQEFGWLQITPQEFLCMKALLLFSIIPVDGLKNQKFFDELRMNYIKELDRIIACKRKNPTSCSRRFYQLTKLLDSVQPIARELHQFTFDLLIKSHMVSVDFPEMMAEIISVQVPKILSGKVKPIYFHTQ
Summary of the method: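 HEK293T cells stably expressing AR and SRC-1 fused to split Venus YFP fragments via (Gly4Ser)2 linkers were dosed for 16 h. Nuclear/cytoplasmic fluorescence ratio at 488 nm, ≥400 cells per image, fitted for gain of signal versus DMSO.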

With `BrCc1cccc(Oc2ccccc2)c1` as the molecule, how does the outcome read?
Its outcome is “inactive”.

For `CCCCCCCCSCCO`, which outcome is on record?
The outcome was “inactive”.

`OCc1cccc(Oc2ccccc2)c1` was tested. Which outcome did it give?
The outcome was “inactive”.

Which outcome does the source give for `CCOC(=O)[C@@H](C)Oc1ccc(Oc2nc3ccc(Cl)cc3o2)cc1` here?
The outcome was “inactive”.

How did the outcome turn out when `CC(C)CCCCCCc1ccc(OCCOCCO)cc1` was run?
The outcome was “inactive”.

For `CCCCCCCCCCCCCC(=O)OCC(O)CO` (stereo unspecified), which outcome is on record?
Its outcome is “inactive”.

Which outcome does the source give for `CC(=O)O[C@H]1C[C@@H]2CC[C@@]1(C)C2(C)C` here?
The outcome was “inactive”.

Which outcome does the source give for `CC1CCC(C(C)C)C(O)C1` (stereo unspecified) here?
The outcome was “inactive”.

`Nc1ccc(N)c2c1C(=O)c1ccccc1C2=O` was tested. Which AC50 did it give?
Its AC50 is 35.3 µM (active).

Which outcome does the source give for `CCc1ccc(O)cc1` here?
Its outcome is “inactive”.

Which outcome does the source give for `CC(=O)O[C@@H]1CC2CCC1(C)C2(C)C` (stereo partly specified) here?
The outcome was “inactive”.

With `CCc1cc(Cc2cc(CC)cc(C(C)(C)C)c2O)c(O)c(C(C)(C)C)c1` as the molecule, how does the AC50 read?
The AC50 was 10.7 µM (active).

`CCCCC1CCC(O)CC1` (stereo unspecified) was tested. Which outcome did it give?
The outcome was “inactive”.

With `C[C@H]1O[C@@H](O[C@H]2[C@@H](O)C[C@H](O[C@H]3[C@@H](O)C[C@H](O[C@H]4CC[C@@]5(C)[C@H](CC[C@@H]6[C@@H]5C[C@@H](O)[C@]5(C)[C@@H](C7=CC(=O)OC7)CC[C@]65O)C4)O[C@@H]3C)O[C@@H]2C)C[C@H](O)[C@@H]1O` as the molecule, how does the AC50 read?
The AC50 was 0.118 µM (active).

`CCCCCCCCC=CCCCCCCCC1=NCCN1CCO` was tested. Which AC50 did it give?
The AC50 was 15.7 µM (active).

molecular target: Androgen Receptor/SRC-1 Co-activator, AR (gene 367) (UniProt P10275); assay: OT_AR_ARSRC1_0480: Odyssey Thera (OT) 8-hour HEK293T Protein-Complementation Assay for Androgen Receptor/SRC-1 Co-activator (AID 2283354);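 note: hits raise the complementation signal above DMSO so AC50 marks enhancers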
Summary of the method: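 Measures AR/SRC-1 binding by Venus YFP fragment complementation in HEK293T stable lines at 8 h post-dose. Imaging quantifies the 488nm nucleus/cytoplasm ratio in ≥400 cells; DMSO defines baseline.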

With `BrCc1cccc(Oc2ccccc2)c1` as the molecule, how does the outcome read?
Its outcome is “inactive”.

How did the outcome turn out when `CCCCCCCCSCCO` was run?
The outcome was “inactive”.

How did the outcome turn out when `CC(C=O)Cc1ccc(C(C)(C)C)cc1` (stereo unspecified) was run?
The outcome was “inactive”.

Which outcome does the source give for `OCc1cccc(Oc2ccccc2)c1` here?
The outcome was “inactive”.

How did the outcome turn out when `CCOC(=O)[C@@H](C)Oc1ccc(Oc2nc3ccc(Cl)cc3o2)cc1` was run?
Its outcome is “inactive”.

Which outcome does the source give for `CCCCCCCCCCCCCC(=O)OCC(O)CO` (stereo unspecified) here?
Its outcome is “inactive”.

Which outcome does the source give for `CC1CCC(C(C)C)C(O)C1` (stereo unspecified) here?
The outcome was “inactive”.

Which outcome does the source give for `Nc1ccc(N)c2c1C(=O)c1ccccc1C2=O` here?
Its outcome is “inactive”.

`CCc1ccc(O)cc1` was tested. Which outcome did it give?
Its outcome is “inactive”.

How did the AC50 turn out when `CCc1cc(Cc2cc(CC)cc(C(C)(C)C)c2O)c(O)c(C(C)(C)C)c1` was run?
Its AC50 is 15.8 µM (active).

For `CCCCC1CCC(O)CC1` (stereo unspecified), which outcome is on record?
Its outcome is “inactive”.

`C[C@H]1O[C@@H](O[C@H]2[C@@H](O)C[C@H](O[C@H]3[C@@H](O)C[C@H](O[C@H]4CC[C@@]5(C)[C@H](CC[C@@H]6[C@@H]5C[C@@H](O)[C@]5(C)[C@@H](C7=CC(=O)OC7)CC[C@]65O)C4)O[C@@H]3C)O[C@@H]2C)C[C@H](O)[C@@H]1O` was tested. Which outcome did it give?
Its outcome is “inactive”.

Which AC50 does the source give for `CCCCCCCCC=CCCCCCCCC1=NCCN1CCO` here?
The AC50 was 23.3 µM (active).
